# Source: PubChem (The Scripps Research Institute Molecular Screening Center)
# Ba/F3 V617F tox: reduced viability of JAK2V617F-dependent Ba/F3 cells, primary screen, JAK2V617F inhibitor project, cell-based, Ba/F3 EpoR-JAK2V617F, luminescence | inhibition, % at 5.6 µM | ATP luminescence | AID 1446, 2008 | 220,000 compounds, 1.1% hits;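 active = inhibition above the campaign mean plus 3 SD over all tested compounds, cut at about 24% in these data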;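 also: cytokine-independent growth of Ba/F3 cells driven by EpoR plus mutant JAK2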
# FID counter: compounds displacing fluorescent DNA intercalator, primary screen, artefact control for HCV NS3 helicase inhibitor project, biochemical, FID fluorescence | AID 1845, 2009 | inhibition, % at 7.9 µM | 290,000 compounds, 0.17% hits | DNA fluorescent intercalator displacement; in the data active = inhibition above about 37%;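 also: higher means more ethidium bromide displaced from hairpin DNA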
# BaF3 parental: parental Ba/F3 cell viability inhibition, counter-screen for JAK2V617F inhibitor project, murine pro-B, CellTiter-Glo luminescence | 220,000 compounds, 1.1% hits | AID 1486, 2009 | inhibition, % at 5.6 µM | CellTiter-Glo ATP luminescence;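 active = inhibition above a per-campaign cutoff, the mean inhibition of all tested compounds plus 3 SD, cut at about 27% in these data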
# IEC-6 tox: cytotoxicity in IEC-6 intestinal epithelial cells, primary screen, cytotoxicity control for KLF5 inhibitor project, cell-based, luminescence. IEC-6 cytotoxicity, luminescence viability. inhibition, % at 5 µM. 290,000 compounds, 0.78% hits. AID 1825, 2009
# KLF5 inh: KLF5 expression inhibitors, primary screen, DLD-1 cells, luminescence | DLD-1 KLF5 promoter-luciferase reporter | inhibition, % at 5 µM | 290,000 compounds, 0.23% hits;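 active = inhibition above a per-plate limit of that plate's mean compound inhibition plus 3 SD, cut at about 60% in these data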;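 also: higher means less KLF5 promoter-driven luciferase light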
# GPR7 antagonist: GPR7 receptor antagonists, primary screen, cell-based, fluorescence, single concentration; Neuropeptides B/W receptor type 1 (Homo sapiens), P48145; GPR7-expressing cells, fluorescence antagonist assay; inhibition, % at 4.4 µM; 290,000 compounds, 1.1% hits; AID 1861, 2009; in the data active = inhibition above about 16%, passing the limit was not always enough;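 also: cells stimulated with the agonist NPW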
# Target sequence (P48145 whole entry, looked up): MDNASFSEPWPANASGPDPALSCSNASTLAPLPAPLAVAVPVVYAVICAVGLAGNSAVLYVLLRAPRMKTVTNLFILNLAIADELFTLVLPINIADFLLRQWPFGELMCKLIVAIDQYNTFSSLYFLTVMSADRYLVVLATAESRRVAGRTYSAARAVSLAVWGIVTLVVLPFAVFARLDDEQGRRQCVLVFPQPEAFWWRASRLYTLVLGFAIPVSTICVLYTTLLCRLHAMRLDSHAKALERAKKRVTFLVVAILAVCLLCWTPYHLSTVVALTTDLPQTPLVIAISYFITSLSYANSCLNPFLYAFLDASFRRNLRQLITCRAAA
# GPR7 antag cf: GPR7 receptor antagonists, confirmation, cell-based, fluorescence, single concentration. inhibition, % at 4.4 µM. GPR7-expressing cells, calcium fluorescence antagonist mode. shares compounds with GPR7 antagonist. 2,400 compounds, 52% hits; in the data active = inhibition above about 24%;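 also: stimulated with the GPR7 agonist NPW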
# MCHR1 antag: MCHR1 antagonists in cells, counter-screen for GPR7 antagonist project, cell-based, fluorescence, human; shares compounds with GPR7 antagonist; MCHR1-expressing cells, fluorescence antagonist assay; inhibition, % at 4.4 µM; 2,400 compounds, 62% hits; AID 2148, 2009
# Numbers stand for hits; 0 = inactive; - = no result given. The list is not random: actives were taken first. Their share in the collection is about 2.6%. Rule as the data show it, unless noted: active = inhibition above about 22%; inactive = the rest.
SMILES,Ba/F3 V617F tox,FID counter,BaF3 parental,IEC-6 tox,KLF5 inh,GPR7 antagonist,GPR7 antag cf,MCHR1 antag
COc1ccc(C(=O)Nc2cc([N+](=O)[O-])ccc2N2CCCC2)cc1,0,0,0,0,0,0,-,-
CC1(C)CC(=O)c2sc(N3CCCCC3)nc2C1,0,0,0,0,0,0,-,-
COc1ccc(CN2CCN(CCc3ccccc3)C(CCO)C2)cc1Cn1cncn1 (configuration not stated),0,0,0,0,0,0,-,-
Cc1ccc(NS(=O)(=O)c2ccc(C(=O)N3CCCCCCC3)cc2)cc1,-,0,-,0,0,25.9,29.1,27.9
Cc1ccc(-c2csc3ncnc(N4CCN(C(=O)c5ccccc5)CC4)c23)cc1,0,0,0,0,0,29,36,53
COc1ccccc1CNCC(O)(c1ccc(Cl)cc1)c1ccc(Cl)cc1,0,0,0,0,0,28,47,33
Cc1nn(-c2ccccc2)c(N)c1N=Nc1cccnc1,0,0,0,0,0,0,-,-
O=C(Nc1cccc(F)c1)Nc1ccnn1C1CCN(C(=O)c2ccccn2)CC1,-,0,-,0,0,0,-,-
COC(=O)N(NC(=O)C(O)(c1ccccc1)c1ccccc1)c1ccccc1,0,0,0,0,0,26.0,0,26.6
N/C(=N\OC(=O)COc1ccccc1)c1ccc(Cl)cc1,0,0,0,0,0,24,0,0
COc1ccc(Cl)cc1C(=O)Nc1ccc(NC(C)=O)cc1,0,0,0,0,0,0,-,-
Cc1ccc(C)c(CN2CCC(CNC(=O)Nc3ccc(C)c(C)c3)CC2)c1,-,0,-,0,0,36,0,25
COc1cccc(NC=C2C(=O)OC3(CCCCC3)OC2=O)c1,0,0,0,0,0,0,-,-
CC1CC(C)CN(CCCNC(=O)C2CCCN(c3ncnc4c3nc3n4CCCCC3)C2)C1 (configuration not stated),-,0,-,0,0,28,0,0
Nc1nc(N)nc(-c2ccccc2-c2nc(N)nc(N)n2)n1,0,0,0,0,0,0,0,0
CN1CCN(Cn2cc(/C=C/C(=O)c3ccccc3)c3ccccc32)CC1,0,0,0,0,0,0,-,-
CN(CCOc1ccc(Cl)cc1)CC(=O)Nc1ccc(OC(F)F)cc1,-,0,-,0,0,39,0,0
COc1ccc(-c2coc3cc(O)cc(O)c3c2=O)cc1OC,0,0,0,0,0,0,-,-
CCC(C)c1ccc(N(C(=O)c2ccco2)C(C(=O)NC2CCCC2)c2cccnc2)cc1 (configuration not stated),-,0,-,0,0,51,0,0
CSc1ccc(Cn2nnc(C(=O)NCc3ccccc3)c2N)cc1,0,0,0,0,0,37,57,52
O=C(Nc1ncccn1)c1ccc([N+](=O)[O-])o1,0,0,0,0,0,0,-,-
CCOC(=O)C1(CC2CC2)CCN(Cc2cc(Cl)c(O)c(OC)c2)CC1,0,0,0,0,0,0,-,-
N#Cc1ccc(N2C(=O)[C@@H]3C(C(=O)c4ccc5ccccc5n4)=NN[C@@H]3C2=O)cc1,0,0,0,0,0,0,-,-
COC(CNc1nc(SC)nc2sc3c(c12)CCN(C)C3)OC,-,0,-,0,0,0,-,-
O=C(Nc1c(F)cccc1F)c1cnc(N2CCN(c3ccccn3)CC2)c2ccccc12,0,0,0,0,0,0,-,-
Cc1cc(Br)cc(C)c1NC(=O)c1ccc(C#N)cc1F,0,0,0,0,0,0,-,-
CCOc1ccc(Oc2c(/C=N/NC(=O)COc3ccccc3OC)c(C)nn2-c2ccccc2)cc1,0,0,0,0,0,35.4,32.7,47.3
Cc1ccc(OCc2cc(C(=O)NCc3cc(F)ccc3C)no2)cn1,-,0,-,0,0,0,-,-
